According to ChEMBL document CHEMBL4513216, “Probing the Open Global Health Chemical Diversity Library for Multistage-Active Starting Points for Next-Generation Antimalarials” (ACS Infect Dis, 2020):
Out of some 69,000 compounds screened, about 8,600 (12%) showed an effect of 50% or more. This is one part of a sample in which strong results are shown more often than they occur.

Each compound was assayed on Plasmodium berghei (assay: Screen against P. berghei liver stage (PbLuc), transformed with Luciferase, at 10uM). Conditions: tested at 10 uM.
Format: functional, HepG2
With `O=C(C1NCCc2[nH]cnc21)N1CCC2(CC1)CNc1ccccc12` (stereo unspecified) the INHIBITION was -15.8%. For `Cc1cnc2c(c1NCc1cccnc1)c(=O)n(C)c(=O)n2C`, the INHIBITION was 71.8%. `CC(C)N1CCc2ncn(C)c2C1C(=O)NCCN1CCCC1` (stereo unspecified) was tested, and the INHIBITION was 67.4%. `CCN(Cc1noc(CC(C)C)n1)Cc1cc2ccc(F)cc2[nH]c1=O` gave an INHIBITION of -7.65%. In the case of `COc1ccc(C(=O)Nc2ccc3c(c2)C(=O)NC3)cc1Br`, the INHIBITION was -64.3%. `Cc1cccc(-n2cc3[nH]c(=O)n(Cc4cccc(F)c4)n3c2=O)c1` showed an INHIBITION of 25.2%. Compound `N#Cc1ccccc1CN1CCC(c2nccn2CC(N)=O)CC1` has an INHIBITION of -15.3%. Compound `CCOc1ncccc1NC(=O)N1CCCCCC1` has an INHIBITION of 22.3%. Compound `CC(C)c1nccn1C1CCCN(C(=O)c2cc(C(N)=O)cs2)C1` (stereo unspecified) has an INHIBITION of 35.3%. Compound `O=C(c1cc[nH]n1)N1CCc2c(nc(N3CCCCC3)[nH]c2=O)C1` has an INHIBITION of 3.91%. With `C[C@H]1C[C@H]2CN(C(=O)c3ccncn3)CC[C@@H]2O1` the INHIBITION was 35.8%. `CCOC(C)C(=O)NCc1ccc(N(C)C)cc1` (stereo unspecified) gave an INHIBITION of -25.9%. `NCC1CCCCN1C(=O)Cc1cccc(Br)c1` (stereo unspecified) gave an INHIBITION of -0.159%. In the case of `Cc1ccoc1C(=O)NCCOc1ccc(C(F)(F)F)cn1`, the INHIBITION was 31.7%. For `O=S(=O)(CC1CCCCO1)Nc1cc(F)ccc1-n1cccn1` (stereo unspecified), the INHIBITION was 25.7%. `O=C(N[C@H]1CCCC[C@@H]1O)c1ccc2nc(-c3ccccc3)[nH]c2c1` gave an INHIBITION of -85.3%. `N#CC1(C(=O)NCc2ccc(F)cc2)CCCC1` showed an INHIBITION of -22.1%. `CS(=O)(=O)c1ccc(NC(=O)NC2(c3ccccc3)CCC2)cc1` was tested, and the INHIBITION was 36.7%. `CCCOc1ccc(CN)c(OC(F)F)c1` showed an INHIBITION of 45.2%. In the case of `CO[C@@H]1CCN(C(=O)c2ccsc2)[C@@H]2CN(CC3CC3)C[C@@H]21`, the INHIBITION was -19.6%. For `CCc1cnc(N)nc1NC(C)c1ccc(C)c(C)c1` (stereo unspecified), the INHIBITION was 88.2%. `COc1cc(N2CCC3(CCN(Cc4csc(C)n4)C3=O)C2)ncn1` (stereo unspecified) was tested, and the INHIBITION was 90.1%. `CCOCCNC(=O)c1ccn(S(=O)(=O)c2ccc(C)cc2)c1` gave an INHIBITION of 13.5%. `COCCN1C(=O)C[C@H]2[C@H]1CCN2Cc1ccccc1` gave an INHIBITION of 54.4%. `Cc1nc(N2CCN3CCCCC3C2)nc2cc(S(C)(=O)=O)ccc12` (stereo unspecified) showed an INHIBITION of 20.6%. With `CNC(=O)CN1CCC2(CCCN(CC3CCOC3)C2)CC1` (stereo unspecified) the INHIBITION was 8.6%. With `CN(C)C1COC2(CCN(S(=O)(=O)c3ccc(F)cc3)CC2)C1` (stereo unspecified) the INHIBITION was 57.5%. In the case of `Cc1cc(C)n(CC(C)Nc2ncnc3c2CCNC3)n1` (stereo unspecified), the INHIBITION was 29.4%. Work on `O=C(C1CCCC1)N1CCC(C(O)c2ccc(F)cc2)CC1` (stereo unspecified) yielded an INHIBITION of 31.7%. `Cc1nc(CN(C)CC2CCCN(CCc3ccc(Cl)cc3)C2)n(C)n1` (stereo unspecified) showed an INHIBITION of 39.3%. For `CC(=O)N1CC(=O)N(c2ccsc2)CC12CCN(Cc1ccccn1)C2` (stereo unspecified), the INHIBITION was -2.17%. In the case of `Cn1cnc(S(=O)(=O)N2CCCc3c(F)cc(F)cc32)c1Cl`, the INHIBITION was 30.3%. Work on `CNC(=O)[C@@H]1COC[C@H]2CN(C(=O)c3cccc(OC)c3)C[C@H]21` yielded an INHIBITION of 33.4%. `CC(C)C(=O)N1CCCC(Cc2cccnc2)C1` (stereo unspecified) showed an INHIBITION of 16.2%. `OCc1cc(C2CCCN2c2ncccn2)n[nH]1` (stereo unspecified) showed an INHIBITION of 12.27%. Compound `CN(C)S(=O)(=O)NC(=O)CC(c1ccccc1)C(F)(F)F` (stereo unspecified) has an INHIBITION of 62.8%. `CC(C)Oc1cccc(F)c1C(C(=O)O)N1CCCC1` (stereo unspecified) showed an INHIBITION of -41.4%. With `Cn1cnc2c1CCN(Cc1ccc(Cl)c3cccnc13)C2` the INHIBITION was 31.1%. In the case of `Cc1ccsc1C(=O)N1CCCn2c(nc(CN(C)C)cc2=O)C1`, the INHIBITION was -10.3%. Work on `Cc1cc(CN2CC[C@H]3C[C@@H](c4nc(C5CC5)cs4)O[C@@H]3C2)no1` yielded an INHIBITION of 68.4%. `CC(=O)N1CCc2nnc(C3CCCN3CC3CCCCC3)n2CC1` (stereo unspecified) gave an INHIBITION of -5.71%. For `N#Cc1cccnc1OC1CCN(C(=O)NCc2ccccc2)CC1`, the INHIBITION was 52.6%. With `N[C@H]1CN(S(=O)(=O)c2cccnc2)C[C@@H]1C1CC1` the INHIBITION was 1.98%. Compound `CCc1ccc(C2COCCN2C(=O)Nc2cccc(C(C)=O)c2)o1` (stereo unspecified) has an INHIBITION of -2.9%. For `CCCn1nnc(NCc2cc(Br)cc(Br)c2OC)n1`, the INHIBITION was -24%. For `c1cc(CN2CCCn3cnc(COCC4CC4)c3C2)ccn1`, the INHIBITION was 18.5%. `COc1cccc(CC2CCCN2CC(N)=O)c1` (stereo unspecified) gave an INHIBITION of 35%. In the case of `CCCN(Cc1nccn1C)C(=O)c1cc(C)nc(C)n1`, the INHIBITION was 42.1%. `CC(C)[C@H]1CN(Cc2ccccn2)C[C@@H]1NC(=O)CC1CCC1` showed an INHIBITION of 41.8%. `COC(=O)c1ccc(-c2ccc(/C=C3\C(=O)NC(=N)N3C)o2)cc1` gave an INHIBITION of 34.2%. Work on `Cc1cnn(CCC(=O)NC2CCc3nc(C)cn3C2)c1` (stereo unspecified) yielded an INHIBITION of 5.9%. `Cc1cc(C)c2c(N3CCC(C(=O)N4CCCC4)CC3)ncnc2n1` gave an INHIBITION of 42.8%. Work on `CC(C)CN1CC(c2nc(-c3ccc(F)cc3)c[nH]2)CC1=O` (stereo unspecified) yielded an INHIBITION of 27.5%. For `COc1ccc(-c2noc(-c3ccc(N4CCC[C@H]4CO)nc3)n2)cc1`, the INHIBITION was 84.8%. With `O=C(c1cccnc1)N1CCn2nnc(COc3ccccn3)c2C1` the INHIBITION was 41.6%. `Cc1cc(N2CCCC2c2nccnc2C)ncn1` (stereo unspecified) showed an INHIBITION of 26.8%. Work on `O=C(Cc1ccccc1F)NCCN1CCOCC1` yielded an INHIBITION of 68.4%. For `Cc1nc(NC(=O)C2CCCN(C(N)=O)C2)sc1-c1ccccc1` (stereo unspecified), the INHIBITION was 34.1%. `CC(=O)Nc1ccc(C(=O)N(C)Cc2cccc(F)c2)s1` was tested, and the INHIBITION was 39.7%. In the case of `Cc1cnc(NCC(C)(C)N2CCN(C)CC2)nc1`, the INHIBITION was 47.2%. `CS(=O)(=O)NCc1ncn2c1CN(CCN1CCCC1)CCC2` gave an INHIBITION of 31.1%. With `O=C1NCCN(C(=O)c2cn3ccsc3n2)C1c1cccc(F)c1` (stereo unspecified) the INHIBITION was 43.6%. Work on `CC(Nc1cccc(CN2CCOC2=O)c1)C(=O)Nc1ccccc1` (stereo unspecified) yielded an INHIBITION of 35.4%. In the case of `Cc1csc(CN2CC[C@H]3C[C@@H](c4nnc(C)[nH]4)O[C@@H]3C2)n1`, the INHIBITION was 72.3%. Work on `CC(Cn1ccnc1)NC(=O)NCc1ccccn1` (stereo unspecified) yielded an INHIBITION of 15.34%. `Cc1nc(CN2CCCC(NCc3sccc3C)C2)no1` (stereo unspecified) was tested, and the INHIBITION was 48.4%.
